The record followed here is ChEMBL document CHEMBL4513146, “CO-ADD screening of Karazin Kharkiv National University (Ukraine) compounds”.

The Inhibition is the relative decrease from the control value, in per cent.

Results with a measured potency or affinity are listed apart.

For the test, the system named is Cryptococcus neoformans. The note with it: Concentration 32 ug.mL-1; ASSAY_TEST Inhibition of Fungal Growth; detection method Resazurin; Absorption (OD600-OD570); plate type 384well; NBS; CORNING #3640. Background: The colour change of resazurin is a common sign of viable cells or microbes.
Consider `CC(C)Cn1c(=O)c2sccc2n2c(=O)n(Cc3ccccc3Cl)nc12`, for which the Inhibition was -28.89%. Turning to `Cc1ccc(-n2ccn3c(=O)n(Cc4c(F)cccc4Cl)nc3c2=O)cc1C`, the Inhibition was -16.44%. In the case of `CCOc1ccccc1CNC(=O)CCc1nnc2ccc(-c3ccccc3)nn12` it was -22.57%. As for `CCOc1ccccc1NC(=O)Cn1nc2c3c4c(sc3ncn2c1=O)CCCC4`, the figure is -12.75%; as for `Cc1cccc(-c2nc(CSc3nc4ccccc4n4c(C)nnc34)c(C)o2)c1`, -23.71%. As for `O=c1c2nnc(SCc3cccc(F)c3)n2ccn1-c1ccc(Br)cc1`, the figure is -10.68%; as for `CSc1cccc(NC(=O)Cn2nc3c(Sc4cccc(F)c4)nccn3c2=O)c1`, -2.39%; as for `CCc1ccc(N(Cc2cccc(F)c2)S(=O)(=O)c2cccn3c(C)nnc23)cc1`, -10.22%. `CCOc1ccc(N(Cc2ccc(F)cc2)S(=O)(=O)c2ccc3nncn3c2)cc1`: the Inhibition is -3.72%.

Regarding `CCc1ccccc1NC(=O)Cn1nc2c(SC3CCCCC3)nccn2c1=O`, the Inhibition is reported as -27.01%.

With `Cc1cccc(NC(=O)Cn2nc3nc(N4CCCCCC4)ccn3c2=O)c1C`, the Inhibition is -8.73%.

Turning to `CSc1ccc(CNC(=O)Cn2nc3c(N4CC(C)CC(C)C4)nccn3c2=O)cc1` (stereo not given), the Inhibition was -5.38%. In the case of `COc1ccc(NC(=O)Cn2nc3c4cc(-c5cc(C)ccc5C)nn4ccn3c2=O)c(OC)c1` it was -9.3%; in that of `O=c1n(Cc2nc(-c3ccc(Cl)cc3)no2)nc2ccc(-c3ccccc3)nn12`, -20.52%.

As for `Cc1ccc(Cn2c(=O)c3ccccc3n3c(=O)n(CC#N)nc23)cc1`, the Inhibition is -25%.

In the case of `Cc1ccc(S(=O)(=O)Nc2ccc3nnc(-c4ccccc4)n3n2)cc1C`, the Inhibition is -4.99%.

Take `N#Cc1ccc(NC(=O)Cn2nc3c(SCc4ccc(Cl)cc4)nccn3c2=O)cc1`: the Inhibition is given as -19.24%. As for `Cc1cccc(NC(=O)Cn2nc3ccc(-c4ccc(Cl)cc4)nn3c2=O)c1`, the figure is -6.79%; as for `CCOc1ccc(NC(=O)CSc2nnc3c(=O)n(-c4ccc(OCC)cc4)ccn23)cc1`, -11.05%; as for `Cc1nnc2ccc(S(=O)(=O)N(Cc3ccc(F)cc3)c3ccc(Cl)cc3)cn12`, -10.26%.

In the case of `CCc1nnc2ccc(S(=O)(=O)N(Cc3ccc(F)cc3)c3ccccc3)cn12`, the Inhibition is listed as -7.1%. In the case of `Cc1ccc(NC(=O)Cn2nc3c(N4CCCC4)nccn3c2=O)cc1Cl` it was -21.34%; in that of `Cc1ccc(CNC(=O)Cn2nc3c(Oc4ccccc4C)nccn3c2=O)cc1`, -7.58%; in that of `COc1ccccc1-n1ccn2c(SCC(=O)Nc3ccc(C)c(F)c3)nnc2c1=O`, -5.32%.

Turning to `O=C(Cn1nc2c(SC3CCCCC3)nccn2c1=O)Nc1ccccc1Br`, the Inhibition was -1.71%. As for `COC(=O)c1ccc(Cn2nc3ccc(S(=O)(=O)N4CCCCCC4)cn3c2=O)o1`, the figure is -5.87%; as for `CCCCn1c(=O)c2sccc2n2c(=O)n(CC(=O)N(C)c3ccccc3)nc12`, -15.83%.

On to `Cc1ccc(-c2ccc3nn(CC(=O)N4CCN(c5ccc(F)cc5)CC4)c(=O)n3n2)cc1C`, for which the Inhibition is reported as -10.89%.

Turning to `CC1CC(C)CN(c2nccn3c(=O)n(CC(=O)Nc4cccc(C(F)(F)F)c4)nc23)C1` (stereo not given), the Inhibition was -9.37%. In the case of `COc1ccc(N(Cc2ccc(OC)c(F)c2)S(=O)(=O)c2ccc3nncn3c2)cc1`, the Inhibition worked out at 0.06%. In the case of `COc1ccc(NC(=O)CSc2nnc3c(=O)n(-c4cccc(F)c4)ccn23)cc1OC` it was -8.06%. With `O=c1c2sccc2n2c(=O)n(Cc3ccc(Br)cc3)nc2n1CCc1ccccc1`, the Inhibition is reported as -16.22%.

Turning to `COc1cc(NC(=O)CSc2nnc3c(=O)n(-c4cccc(OC)c4)ccn23)cc(OC)c1`, the Inhibition is -8.68%. As for `O=C(Cn1nc2ccc(SCc3ccc(Cl)cc3)nn2c1=O)Nc1cccc(F)c1`, the figure is -11.95%; as for `Cc1cccc(C)c1NC(=O)Cn1nc2n(C)c(=O)c3c(c(-c4ccccc4)cn3C)n2c1=O`, -9.16%; as for `Cc1cc2nn(CC(=O)Nc3cccc(F)c3)c(=O)n2c(Nc2ccc(F)c(C)c2)n1`, -7%. In the case of `CCCc1nnc2c(=O)n(CC(=O)Nc3cccc(Br)c3)c3ccccc3n12` it was -38.92%. In the case of `COc1ccccc1NC(=O)Cn1nc2c3cc(-c4ccc(Cl)cc4)nn3ccn2c1=O` it was -18.6%; in that of `Cc1cc2nn(CC(=O)Nc3cccc(C)c3C)c(=O)n2c(Nc2ccc(C)c(F)c2)n1`, -5.98%; in that of `Cc1ccc(NC(=O)Cn2nc3c(Sc4ccccc4)nccn3c2=O)c(Br)c1`, -9.68%.
